Each structure is given as a SMILES string. The campaign covered roughly 48,000 compounds. About 13,000 (27%) showed an effect of 50% or more. This is one part of the list.

This assay relates to Wolbachia pipientis. The assay is described as follows: Anti-Wolbachia Cell-Based Screen. The format is functional. Further details: scale not given: in the data most compounds retested in dose-response had high values. The settings on record: 5 µM.
As for `Cc1ccc(N2C[C@H]3OCC[C@H]3[C@H](C(=O)NCc3ccco3)C2)nn1`, the “Percent Effect” value worked out at 0.2496%.
Consider `COc1cc(NC(=O)c2nc3ccccc3n(C)c2=O)cc(OC)c1`, for which the “Percent Effect” value was 112.5%.
Next, `CC(C)Oc1cccc(C(O)CNC(=O)Nc2cccs2)c1` (centres undefined): -15.38%.
Then `O=C(COc1ccccc1)N1CCC[C@]2(C[C@H](OCC3CC3)CO2)C1`, with 5.425%.
Then `Cc1cc(S(=O)(=O)N2CCc3ccc(F)cc32)cc(C(=O)O)c1C`, with -1.898%; and `COCCCNC(=O)c1cc(-c2cnc(N(C)C)nc2)cn1CC1CC1.O=C(O)C(F)(F)F`, with 117.6%; and `Cc1cc(C)c2cc(CNCc3ccccc3)c3nn(C)c(=O)n3c2c1`, with -7.626%.
With `CCC(CO)N(Cc1ccccn1)Cc1ccc(-c2ccn[nH]2)s1` (centres undefined), the “Percent Effect” value is 0.2436%.
Next, `Fc1cnc(N2CC[C@@H]3O[C@@H](COCc4cccnc4)CC[C@@H]32)nc1.O=C(O)C(F)(F)F`: -5.936%; `O=C(c1ccc(Cl)cc1)N1CCc2nc(C(=O)N3CCCC3)sc2CC1`: 0.273%; `CCC(OC)C(=O)N1CCc2nc(NC)nc(C(=O)N3CCCC3)c2C1` (centres undefined): 0.1298%.
Next, `CCCN(CCC)S(=O)(=O)NC(C)C(=O)N(C)C` (centres undefined): -7.467%; `CSc1ccc(CN2CCCC3(CNC(=O)c4ccccc4O3)C2)cc1` (centres undefined): 103.9%; `C1CN(c2nc(C3CC3)ns2)CCS1`: 2.674%.
On to `Cc1cc(C(=O)N2CCCC3(CNC(=O)O3)C2)c2c(C)nn(C)c2n1` (centres undefined), for which the “Percent Effect” value was found to be 2.308%.
With `Cc1cnn(CC2CN(CCc3ccncc3)CCO2)c1` (centres undefined), the “Percent Effect” value is -9.167%.
Then `CC(C)NC(=O)CSc1nc2c(cnn2CCO)c(=O)[nH]1`, with 147.9%; and `O=C1CO[C@H]2CN(C3CCOCC3)C[C@H]2N1Cc1ccc(F)cc1`, with 15.12%; and `CC1(C)OC(=O)N(CC(=O)N2CCC(c3ccccc3F)C2)C1=O` (centres undefined), with 96.35%.
Next, `CC(C)c1nc(C2CCCN2CCNS(C)(=O)=O)no1` (centres undefined): 98.61%; `NC(=O)N1CCC2(CC1)CN(c1ncccn1)CCO2`: -107.3%; `COc1c(CNCCC(=O)Nc2cccc(C)n2)c(C(C)C)nn1C`: -41.29%.
Then `CN(C)C(=O)NCc1ncn2c1CN(Cc1cccs1)CCC2.O=C(O)C(F)(F)F.O=C(O)C(F)(F)F`, with 0.9692%; and `N#Cc1ccc(F)c(CN2CCCC2Cn2cnc3ccccc32)c1` (centres undefined), with -5.507%; and `CCOCCCC(=O)Nc1c(-c2ccc(F)cc2)ncn1C`, with -11.11%.
As to `CC(C)(C)c1nnc(CN2CCN(C(=O)N3CCCCC3)CC2)o1`, the “Percent Effect” value was 1.432%.
Next, `CC(C)c1noc(C(C)N2CCN(CCN3CCCC3=O)CC2)n1` (centres undefined): -2.358%; `Cc1oncc1C(=O)N1CC[C@H]2[C@@H]1CCC(=O)N2CC1CC1`: 108%; `CN(Cc1ccc(-n2cccn2)cc1)c1cc(N)nc(N)n1`: -3.397%.
Next, `Cc1ccc2cc(C(=O)NCCN3CCS(=O)(=O)CC3)c(C)nc2c1`: -6.636%.
Then `Cc1c(C(=O)NCCC(=O)N2CCOCC2)oc2c(C)cccc12`, with -0.1879%; and `Cc1nc(NC2(CN3CCCCC3)CCCCC2)c2cnn(C)c2n1`, with 98.05%; and `CCn1ncc2c1NC(=O)CC2c1cnc(-c2ccccn2)nc1` (centres undefined), with -2.059%.
As to `Cc1ccccc1-c1cc(NC(=O)NC2CCC(O)CC2)n(CCO)n1` (centres undefined), the “Percent Effect” value is listed as -35.4%.
Then `c1cc(CN2CCc3nc(N4CCOCC4)nc(NC4CC4)c3C2)co1`, with 2.456%; and `Cc1ccccc1N1CCN(c2cc(N(C)C)ncn2)C(C)C1` (centres undefined), with 2.423%.
Then `CN1CCN(C(=O)[C@H]2C[C@@H]3CCN(c4ncc(F)cn4)C[C@@H]3O2)CC1.O=C(O)C(F)(F)F`, with -9.48%; and `Cc1nc(CN(C)Cc2cnc(N3CCOCC3)s2)no1`, with 89.45%.
Then `CN(C1CCCCC1)S(=O)(=O)NC1CCCN(c2ncccn2)C1` (centres undefined), with -0.1008%; and `CCn1ncc2c1C(COC)CN(Cc1ccc(F)cc1)C2.O=C(O)C(F)(F)F.O=C(O)C(F)(F)F` (centres undefined), with 110%; and `CNC(=O)[C@@]12CCO[C@@H]1CCN(S(=O)(=O)c1ccccc1F)C2`, with -14.92%.
In the case of `CN(Cc1ccncc1)Cc1nccn1Cc1ccccc1`, the “Percent Effect” value worked out at 10.06%.
For `CC(=O)N1CCN(c2ccccc2CNc2cncc(C)c2)CC1`, the “Percent Effect” value is given as -7.391%.
Then `Cc1nn(CC(=O)N2CCN(c3ccccc3F)CC2)c(C)c1Cl`, with 4.996%; and `Cc1nnc(C(C)N2CCCN(Cc3noc(C4CC4)n3)CC2)o1` (centres undefined), with 5.084%; and `CNc1cc(CCNS(=O)(=O)c2ccccc2)nc(-c2ccccn2)n1`, with 105%.
On to `O=C(c1cccnc1Oc1ccccc1)N1CCCn2ncnc21`, for which the “Percent Effect” value is reported as 8.828%.
In the case of `Cc1ccc(CC(=O)N2CCCCC2Cn2cccn2)cn1` (centres undefined), the “Percent Effect” value is recorded as 89.03%.
Regarding `CCn1nc2c(cc1=O)CN(CC(=O)Nc1cc(C)no1)CC2`, the “Percent Effect” value is on record as -6.307%.
With `CC(C)N(C(=O)Cn1c(-c2ccco2)cc2cccnc21)C(C)C.Cl`, the “Percent Effect” value was 129.4%.
Then `CN1CCCN(Cc2nc(Cc3ccccc3)n[nH]2)CC1`, with 19.97%; and `CN1CCC(N(Cc2ccco2)S(=O)(=O)c2ccc(Br)cc2Cl)CC1`, with 36.62%; and `CC(=O)NC(C)(C)c1noc(C2(C#N)CCCCC2)n1`, with -6.661%.
Next, `O=C(O)C(F)(F)F.O=C(c1cnccn1)N1C[C@@H]2CCN(c3cnccn3)C[C@@H]2C1`: 21.49%.
As to `CCC(C)(C)NC(=O)C[S+]([O-])Cc1csc(C2CCCC2)n1` (centres undefined), the “Percent Effect” value was -6.862%.
Next, `CC(C)CNC(=O)c1cc(Br)c2c(c1)OCCO2`: -6.005%.
Then `O=C(NCc1ccco1)[C@@H]1CC[C@@H]2[C@@H](CCN2CC2CC2)O1.O=C(O)C(F)(F)F`, with -3.769%.
Then `Cc1cc(C)c(C(=O)N2CCOCC2c2c(C)nn(C)c2C)o1` (centres undefined), with 101%; and `Cc1ccc(C)c(C(NC2CCCC2)c2cccnc2)c1` (centres undefined), with -43.53%; and `Cc1ccc(OCc2cccc(C(=O)N(C)CCC#N)c2)cn1`, with 10.32%.
With `CC(=O)N(Cc1ccc(NCc2cnn(C(C)(C)C)c2)cc1)C(C)C`, the “Percent Effect” value worked out at 111.1%.
For the compound `COc1cccc(N2CCN(C(=O)CO)CC2=O)c1`, the “Percent Effect” value is 5.099%.
Then `Cc1ncc(CN(C)CC(O)c2ccc(OC(F)(F)F)cc2)s1` (centres undefined), with -20.59%; and `Cc1cc(=O)[nH]c(-n2nc(C)c(CCC(=O)Nc3nc(C)cs3)c2C)n1`, with 139.8%; and `COc1ccc(N2CCN(C(=O)CCCc3cn[nH]c3)CC2=O)cc1`, with -15.55%.
Next, `Cl.c1cc(CNCc2ccc(Cn3cncn3)cc2)c2c(c1)OCCO2`: 98.52%.
In the case of `CCC1=NN2C(=N)/C(=C\c3cccn3-c3ccc(Br)cc3)C(=O)N=C2S1`, the “Percent Effect” value came to 83.94%.
Then `COCC(c1cccc(C(F)(F)F)c1)N(C)C(=O)c1cc(C)no1` (centres undefined), with -19.18%; and `Cc1nccc(C2CCCN(C(=O)c3cncnc3)C2)n1` (centres undefined), with 134.6%; and `Cn1cc(C(=O)NC2CCN(C(=O)NCC3CCSCC3)CC2)cn1`, with -0.1776%.
`N#Cc1ccnc(N2CCC(c3nccn3Cc3cscn3)CC2)c1`: the “Percent Effect” value is given as 9.295%.
Next, `CN(Cc1cc(-c2cccnc2)no1)C(=O)[C@@H]1CSCN1C`: -21.19%.
Then `Cn1cc(CCC(=O)N2CCN(Cc3ccncc3)CC2)cn1`, with -1.736%.
Consider `CN1CCC(c2nnc3n2CCN(S(=O)(=O)c2ccccc2Cl)C3)CC1`, for which the “Percent Effect” value worked out at 149.5%.

These data come from ChEMBL document CHEMBL3988442, “University of Dundee, Small-Polar-MMV Screening Library” (2021).
